Reference: PubChem BioAssay AID651826 (Vanderbilt Specialized Chemistry Center, 2012)
The source made the active and inactive calls.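 How the source made its calls: active means inhibition above 50% of specific binding or functional response at a panel target; inactive means the rest.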

Test: radioligand displacement at GPCRs, transporters, channels – biochemical, Ricerca panel, radioligand binding, selectivity assay for E-cadherin project, profiling panel (AID 651826)
Details: Ricerca radioligand binding/enzyme panel, % inhibition, at 10 µM, stronger effect = higher value

## O=C(NCCCNC(=O)c1ccc[nH]c1=O)c1cc(-c2ccccc2)on1
  inhibition: 74% (active)
Measured here: 5-HT1A binding
  inhibition: -4%
Measured here: GABAA muscimol site binding
  inhibition: 20%
Measured here: adenosine A1 binding
  inhibition: 71%
Measured here: cannabinoid CB1 binding
  inhibition: -23%
Measured here: dopamine D3 binding
  inhibition: 18%
Measured here: dopamine transporter binding
  inhibition: 31%
Measured here: hERG channel binding
  inhibition: 13%
Measured here: mu opioid binding
  inhibition: -5%
Measured here: muscarinic M1 binding
  inhibition: 9%
Measured here: norepinephrine transporter binding
  inhibition: 13%
Measured here: serotonin transporter binding
  inhibition: 10%
Measured here: sigma1 receptor binding
  inhibition: 47%
